Test results taken from PubChem BioAssay (Tox21).
Inconclusive results are not listed. A call without a number means that no potency is given here. The source made the active and inactive calls. Calls follow the shape of the dose curve; as a rule, active = well fitted curve in the direction sought with a large enough effect in the repeat runs; inconclusive = weak or mixed curves; inactive = no such curve, though single readings can be large; an effect the other way counts as inactive or inconclusive. Starred links: 1 amine or outer side, 2 acyl side, 3 side chain; linkers in the order of their positions; H or OH if unused. Positions of bridges follow the written chain, without caps; N, C: chain ends. Non-standard residues stand in square brackets, D forms with d. Residues, ends and D or L forms follow the SMILES beside them. *: point of attachment. X5 = NC1=N[C@@H]([C@H](N[*:1])C(=O)[*:2])C[C@H](O)N1; ΔAla(Z-3-ureido) = NC(=O)N/C=C(\N)C(=O)O; β3hOrn = NCCC[C@H](N)CC(=O)*; Dap = NC[C@H](N)C(=O)O

Molecular target: Aryl hydrocarbon receptor (Homo sapiens) (UniProt P35869)
Assay: qHTS assay to identify small molecule that activate the aryl hydrocarbon receptor (AhR) signaling pathway (AID 743085); also: nearly all actives have a fitted effect of over 15% in size; also: potency is read from the fitted curve at half-maximal effect
Settings: HepG2 AhR-luc (HG2L7.5c1), luciferase, 24 h; series mostly up to 70.3 µM
How it was run: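 Measured in HG2L7.5c1 cells: CellTiter-Fluor signal (30 min incubation, 37C) for viability, then luciferase luminescence (30 min, room temperature). Compound contact time was 24 h at 37C, following a 5 h pre-incubation.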

Aryl hydrocarbon receptor (Homo sapiens), sequence (P35869 whole entry, looked up): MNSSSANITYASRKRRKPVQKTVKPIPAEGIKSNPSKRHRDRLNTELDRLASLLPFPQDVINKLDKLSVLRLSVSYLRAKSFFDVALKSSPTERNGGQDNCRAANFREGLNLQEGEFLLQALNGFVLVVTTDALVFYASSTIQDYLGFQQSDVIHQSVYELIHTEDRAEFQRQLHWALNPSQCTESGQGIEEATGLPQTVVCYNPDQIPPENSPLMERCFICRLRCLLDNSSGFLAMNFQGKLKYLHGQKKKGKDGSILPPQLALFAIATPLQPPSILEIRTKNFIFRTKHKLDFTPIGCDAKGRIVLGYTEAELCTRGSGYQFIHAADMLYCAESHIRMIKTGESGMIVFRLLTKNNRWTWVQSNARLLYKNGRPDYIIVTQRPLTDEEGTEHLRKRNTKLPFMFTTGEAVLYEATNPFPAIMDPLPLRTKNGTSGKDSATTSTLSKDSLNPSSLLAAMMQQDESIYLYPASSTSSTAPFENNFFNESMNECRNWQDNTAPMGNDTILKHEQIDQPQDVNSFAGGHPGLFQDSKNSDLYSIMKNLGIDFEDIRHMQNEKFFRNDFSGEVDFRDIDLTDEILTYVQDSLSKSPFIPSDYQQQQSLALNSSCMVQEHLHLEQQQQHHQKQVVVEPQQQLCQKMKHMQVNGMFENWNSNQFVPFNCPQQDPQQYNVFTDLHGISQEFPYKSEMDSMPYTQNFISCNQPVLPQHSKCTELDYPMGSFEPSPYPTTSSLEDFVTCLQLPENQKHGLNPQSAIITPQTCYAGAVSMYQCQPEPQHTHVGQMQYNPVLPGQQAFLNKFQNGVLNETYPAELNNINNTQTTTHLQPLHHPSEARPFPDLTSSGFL

**Q.** For `C=C1c2c(Cl)ccc(O)c2C(O)=C2C(=O)[C@]3(O)C(O)=C(C(N)=O)C(=O)[C@@H](N(C)C)[C@@H]3[C@@H](O)[C@H]12`, which Potency is on record?
**A.** inactive

**Q.** With `CCCCCCCCCCCCCCCCCC(=O)OCCO` as the compound, how does the Potency read?
**A.** inactive

**Q.** Which Potency does the source give for `COc1cc(S(C)=O)ccc1-c1nc2ncccc2[nH]1` (stereo not drawn) here?
**A.** 2.11 µM (active)

**Q.** For `c1ccc2c(CCC3CCNCC3)c[nH]c2c1`, which Potency is on record?
**A.** 11.9 µM (active)

**Q.** With `CN[C@@H]1[C@@H](O)[C@@H](O[C@@H]2[C@@H](O)[C@H](OC3OC(CN)=CCC3N)[C@@H](N)C[C@H]2N)OC[C@]1(C)O` (stereo partly drawn) as the compound, how does the Potency read?
**A.** inactive

**Q.** Which Potency does the source give for `Cc1cc(Nc2ccccc2C(=O)O)ccc1Cl` here?
**A.** 26.6 µM (active)

**Q.** With `NCCCC[C@H](NC(=O)[C@@H]1CCCN1C(=O)[C@@H]1CSSC[C@H](N)C(=O)N[C@@H](Cc2ccccc2)C(=O)N[C@@H](Cc2ccccc2)C(=O)N[C@@H](CCC(N)=O)C(=O)N[C@@H](CC(N)=O)C(=O)N1)C(=O)NCC(N)=O` as the compound, how does the Potency read?
**A.** inactive

**Q.** With `O=c1[nH]cnc2[nH]cc(CN3CCCCC3)c12` as the compound, how does the Potency read?
**A.** inactive

**Q.** Which Potency does the source give for `CNC[C@@H]1CC[C@@H](N)[C@@H](O[C@H]2[C@H](O)[C@@H](O[C@H]3OC[C@](C)(O)[C@H](NC)[C@H]3O)[C@H](N)C[C@@H]2N)O1` here?
**A.** inactive

**Q.** For `CN(CCO)CC(O)Cn1cnc2c1c(=O)n(C)c(=O)n2C` (stereo not drawn) (tested in a mixture with another compound), which Potency is on record?
**A.** inactive

**Q.** With `Nc1ccn(C[C@@H](CO)OCP(=O)(O)O)c(=O)n1` as the compound, how does the Potency read?
**A.** inactive

**Q.** With `CN=C(NC)NCc1ccccc1` as the compound, how does the Potency read?
**A.** inactive

**Q.** For `C[N+](C)(CCCCCC[N+](C)(C)C1c2ccccc2-c2ccccc21)C1c2ccccc2-c2ccccc21`, which Potency is on record?
**A.** inactive

**Q.** With `Nc1ncnc(Nc2ccc(Cl)cc2)n1` as the compound, how does the Potency read?
**A.** 11.9 µM (active)

**Q.** For `O=P(O)(O)OC(Cn1cncn1)(Cn1cncn1)c1ccc(F)cc1F`, which Potency is on record?
**A.** inactive

**Q.** For `CCCC(=O)N1CCCN(c2nc(N)c3cc(OC)c(OC)cc3n2)CC1`, which Potency is on record?
**A.** 5.31 µM (active)

**Q.** Which Potency does the source give for `Cc1ccccc1CNc1ncnc2c1ncn2[C@@H]1O[C@H](CO)[C@@H](O)[C@H]1O` here?
**A.** inactive

**Q.** For `CC(=O)OC[C@H]1O[C@@H](O[C@H]2[C@H](O)[C@@H](OC(=O)c3ccccc3C(=O)O)[C@H](O)O[C@@H]2COC(C)=O)[C@H](O)[C@@H](OC(=O)c2ccccc2C(=O)O)[C@@H]1O`, which Potency is on record?
**A.** inactive

**Q.** Which Potency does the source give for `CCC(C)C(C(=O)OCC[N+](C)(CC)CC)c1ccccc1` (stereo not drawn) here?
**A.** inactive

**Q.** Which Potency does the source give for `CCOC(=O)[C@H](CCc1ccccc1)N[C@H]1CCCN2CCC[C@@H](C(=O)O)N2C1=O` here?
**A.** inactive

**Q.** Which Potency does the source give for `C#CCC(Cc1cnc2nc(N)nc(N)c2n1)c1ccc(C(=O)N[C@@H](CCC(=O)O)C(=O)O)cc1` (stereo partly drawn) here?
**A.** inactive

**Q.** With `NCCC[C@H](N)CC(=O)N[C@H]1CNC(=O)[C@H]([C@H]2C[C@H](O)NC(N)=N2)NC(=O)/C(=C/NC(N)=O)NC(=O)[C@H](CO)NC(=O)[C@H](CO)NC1=O` (β3hOrn-[Dap]SS[ΔAla(Z-3-ureido)][X5]; lactam 1-C) as the compound, how does the Potency read?
**A.** inactive

**Q.** Which Potency does the source give for `CC(=O)N[C@@H](CC(=O)N[C@@H](CCC(=O)O)C(=O)O)C(=O)O` here?
**A.** inactive

**Q.** For `C[C@H]1C[C@H]2[C@@H]3CCC4=CC(=O)C=C[C@]4(C)[C@@]3(F)[C@@H](O)C[C@]2(C)[C@@]1(O)C(=O)CCl`, which Potency is on record?
**A.** 6.68 µM (active)

**Q.** Which Potency does the source give for `Cc1c(O)cc2c(c1C)O[C@](C)(CCC[C@H](C)CCC[C@H](C)CCCC(C)C)CC2` here?
**A.** inactive

**Q.** Which Potency does the source give for `CCCCCCCCCCCCCCCC(=O)OC[C@@H](COP(=O)([O-])OCC[N+](C)(C)C)OC(=O)CCCCCCCCCCCCCCC` here?
**A.** inactive

**Q.** Which Potency does the source give for `CCCCCCCCCCCCCCCCCCOP(=O)([O-])OC1CC[N+](C)(C)CC1` here?
**A.** inactive

**Q.** With `C=C1CC2C3CCC4=CC(=O)C=C[C@]4(C)[C@@]3(F)[C@@H](O)C[C@]2(C)[C@@]1(O)C(=O)COC(C)=O` (stereo partly drawn) as the compound, how does the Potency read?
**A.** inactive

**Q.** With `CO[C@H]1[C@@H](O)[C@H](N)[C@@H](O[C@H]2O[C@H]([C@H](C)N)CC[C@H]2N)[C@H](O)[C@@H]1N(C)C(=O)CN` as the compound, how does the Potency read?
**A.** inactive

System: not listed separately
Assay: qHTS assay to identify small molecule that activate the aryl hydrocarbon receptor (AhR) signaling pathway - cell viability counter screen (AID 743086);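 also: HepG2 liver cells carrying the AhR DRE luciferase reporter; nearly all actives have a fitted effect of over 45% in size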
Settings: HepG2-AhR-luc viability, CellTiter-Fluor, 24 h; series mostly up to 70.3 µM
How it was run: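 HepG2-AhR-luc (HG2L7.5c1) cells, 4000/well, were preincubated 5 h at 37C, exposed to compound in qHTS format for 24 hr at 37C, then given CellTiter-Fluor for 30 min; viability was read as fluorescence in the reporter wells.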

**Q.** Which Potency does the source give for `C=C1c2c(Cl)ccc(O)c2C(O)=C2C(=O)[C@]3(O)C(O)=C(C(N)=O)C(=O)[C@@H](N(C)C)[C@@H]3[C@@H](O)[C@H]12` here?
**A.** inactive

**Q.** For `O=P(O)(O)C(O)(Cc1cnc2ccccn12)P(=O)(O)O`, which Potency is on record?
**A.** inactive

**Q.** With `CCCCCCCCCCCCCCCCCC(=O)OCCO` as the compound, how does the Potency read?
**A.** inactive

**Q.** For `COc1cc(S(C)=O)ccc1-c1nc2ncccc2[nH]1` (stereo not drawn), which Potency is on record?
**A.** inactive

**Q.** Which Potency does the source give for `CN[C@@H]1[C@@H](O)[C@@H](O[C@@H]2[C@@H](O)[C@H](OC3OC(CN)=CCC3N)[C@@H](N)C[C@H]2N)OC[C@]1(C)O` (stereo partly drawn) here?
**A.** inactive

**Q.** With `NCCCC[C@H](NC(=O)[C@@H]1CCCN1C(=O)[C@@H]1CSSC[C@H](N)C(=O)N[C@@H](Cc2ccccc2)C(=O)N[C@@H](Cc2ccccc2)C(=O)N[C@@H](CCC(N)=O)C(=O)N[C@@H](CC(N)=O)C(=O)N1)C(=O)NCC(N)=O` as the compound, how does the Potency read?
**A.** inactive

**Q.** With `O=c1[nH]cnc2[nH]cc(CN3CCCCC3)c12` as the compound, how does the Potency read?
**A.** inactive

**Q.** Which Potency does the source give for `O=C(O)c1ccc(OCCn2ccnc2)cc1` here?
**A.** inactive

**Q.** Which Potency does the source give for `CNC[C@@H]1CC[C@@H](N)[C@@H](O[C@H]2[C@H](O)[C@@H](O[C@H]3OC[C@](C)(O)[C@H](NC)[C@H]3O)[C@H](N)C[C@@H]2N)O1` here?
**A.** inactive

**Q.** For `CN(CCO)CC(O)Cn1cnc2c1c(=O)n(C)c(=O)n2C` (stereo not drawn) (tested in a mixture with another compound), which Potency is on record?
**A.** inactive

**Q.** For `Nc1ccn(C[C@@H](CO)OCP(=O)(O)O)c(=O)n1`, which Potency is on record?
**A.** inactive

**Q.** For `CN=C(NC)NCc1ccccc1`, which Potency is on record?
**A.** inactive

**Q.** For `C[N+](C)(CCCCCC[N+](C)(C)C1c2ccccc2-c2ccccc21)C1c2ccccc2-c2ccccc21`, which Potency is on record?
**A.** inactive

**Q.** For `O=P(O)(O)OC(Cn1cncn1)(Cn1cncn1)c1ccc(F)cc1F`, which Potency is on record?
**A.** inactive

**Q.** With `C[C@]12C=CC(=O)C=C1CC[C@@H]1[C@@H]2[C@@H](O)C[C@@]2(C)[C@H]1CC[C@]2(O)C(=O)COC(=O)CCC(=O)O` as the compound, how does the Potency read?
**A.** inactive

**Q.** With `CCCC(=O)N1CCCN(c2nc(N)c3cc(OC)c(OC)cc3n2)CC1` as the compound, how does the Potency read?
**A.** inactive

**Q.** Which Potency does the source give for `OCC(O)COc1ccc(Cl)cc1` (stereo not drawn) here?
**A.** inactive

**Q.** Which Potency does the source give for `C[C@]12CCC(=O)C=C1CC[C@@H]1[C@@H]2[C@@H](O)C[C@@]2(C)[C@H]1CC[C@]2(O)C(=O)COP(=O)(O)O` here?
**A.** inactive

**Q.** With `Cc1ccccc1CNc1ncnc2c1ncn2[C@@H]1O[C@H](CO)[C@@H](O)[C@H]1O` as the compound, how does the Potency read?
**A.** inactive

**Q.** With `CC(=O)OC[C@H]1O[C@@H](O[C@H]2[C@H](O)[C@@H](OC(=O)c3ccccc3C(=O)O)[C@H](O)O[C@@H]2COC(C)=O)[C@H](O)[C@@H](OC(=O)c2ccccc2C(=O)O)[C@@H]1O` as the compound, how does the Potency read?
**A.** inactive

**Q.** Which Potency does the source give for `CCC(C)C(C(=O)OCC[N+](C)(CC)CC)c1ccccc1` (stereo not drawn) here?
**A.** inactive

**Q.** Which Potency does the source give for `CCOC(=O)[C@H](CCc1ccccc1)N[C@H]1CCCN2CCC[C@@H](C(=O)O)N2C1=O` here?
**A.** inactive

**Q.** For `C#CCC(Cc1cnc2nc(N)nc(N)c2n1)c1ccc(C(=O)N[C@@H](CCC(=O)O)C(=O)O)cc1` (stereo partly drawn), which Potency is on record?
**A.** inactive

**Q.** With `CCN(CC)c1ccc(N=Nc2ccc(S(=O)(=O)N(C)C)cc2)c(S(=O)(=O)NCC[n+]2ccccc2)c1` as the compound, how does the Potency read?
**A.** inactive

**Q.** For `NCCC[C@H](N)CC(=O)N[C@H]1CNC(=O)[C@H]([C@H]2C[C@H](O)NC(N)=N2)NC(=O)/C(=C/NC(N)=O)NC(=O)[C@H](CO)NC(=O)[C@H](CO)NC1=O` (β3hOrn-[Dap]SS[ΔAla(Z-3-ureido)][X5]; lactam 1-C), which Potency is on record?
**A.** inactive

**Q.** With `O=C[C@H](O)[C@@H](O)[C@H](O[C@H]1O[C@H](CO)[C@@H](O[C@H]2O[C@H](CO)[C@@H](O)[C@H](O)[C@H]2O)[C@H](O)[C@H]1O)[C@H](O)CO` as the compound, how does the Potency read?
**A.** inactive

**Q.** Which Potency does the source give for `CC(=O)N[C@@H](CC(=O)N[C@@H](CCC(=O)O)C(=O)O)C(=O)O` here?
**A.** inactive

**Q.** With `CC1(C)S[C@@H]2[C@H](NC(=O)C(C(=O)Oc3ccc4c(c3)CCC4)c3ccccc3)C(=O)N2[C@H]1C(=O)O` (stereo partly drawn) as the compound, how does the Potency read?
**A.** inactive

**Q.** With `CC(=O)OCC(=O)[C@@]1(O)[C@H](C)C[C@H]2[C@@H]3C[C@H](F)C4=CC(=O)C=C[C@]4(C)[C@H]3[C@@H](O)C[C@@]21C` as the compound, how does the Potency read?
**A.** inactive

**Q.** For `Cc1c(O)cc2c(c1C)O[C@](C)(CCC[C@H](C)CCC[C@H](C)CCCC(C)C)CC2`, which Potency is on record?
**A.** inactive

**Q.** With `CCCCCCCCCCCCCCCC(=O)OC[C@@H](COP(=O)([O-])OCC[N+](C)(C)C)OC(=O)CCCCCCCCCCCCCCC` as the compound, how does the Potency read?
**A.** inactive

**Q.** With `CCCCCCCCCCCCCCCCCCOP(=O)([O-])OC1CC[N+](C)(C)CC1` as the compound, how does the Potency read?
**A.** inactive

**Q.** For `C=C1CC2C3CCC4=CC(=O)C=C[C@]4(C)[C@@]3(F)[C@@H](O)C[C@]2(C)[C@@]1(O)C(=O)COC(C)=O` (stereo partly drawn), which Potency is on record?
**A.** inactive

**Q.** Which Potency does the source give for `CO[C@H]1[C@@H](O)[C@H](N)[C@@H](O[C@H]2O[C@H]([C@H](C)N)CC[C@H]2N)[C@H](O)[C@@H]1N(C)C(=O)CN` here?
**A.** inactive
